Compounds with a hit are over-represented: about 7.8% of the library has one in this group of screens.
VACV Venus inh: qHTS for Stage-Specific Inhibitors of Vaccinia Orthopoxvirus: Venus Reporter Primary qHTS; Vaccinia virus Venus reporter expression, fluorescence; Potency, µM (top dose mostly 36.5 µM), hits mostly inhibitors; 0.46% of 330,000 active; calls by dose curve; tested in A549 cells; also: nearly all actives have a fitted effect of over 30% in size
HCV inhibitor: qHTS Assay for Inhibitors of Hepatitis C Virus (HCV); Huh7.5.1 HCVcc-Cre infection, luciferase reporter, 44 h; Potency, µM (highest dose often 41.8 µM), actives largely listed as inhibitors; 3.4% of 340,000 active; active = well fitted inhibition curve with a large enough effect; inconclusive = small, poorly fitted or top-dose-only effect, or another doubt; inactive = no such curve, though single readings can be large or run the other way
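A cell-based infection assay in which seeded cells (1,000 per well) receive test compound after 4 h, are inoculated with HCVcc-Cre at approximately 0.5 moi, and are incubated 44 h before luminescence detection.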
LASV entry inh: qHTS for Inhibitors of binding or entry into cells for Lassa Virus. Lassa virus pseudotype entry inhibition, cell reporter. Potency, µM (series often up to 37.9 µM), usual class: inhibitors. 1.2% of 300,000 active. AID 540256, 2011; calls by dose curve; tested in HEK293 cells; also: nearly all actives have a fitted effect of over 50% in size
VACV mCherry inh: qHTS for Stage-Specific Inhibitors of Vaccinia Orthopoxvirus: mCherry Reporter Primary qHTS; AID 720579, 2013; 0.63% of 310,000 active; Vaccinia virus mCherry reporter infection, fluorescence; Potency, µM (top dose mostly 36.5 µM), most hits filed as inhibitors; calls by dose curve; tested in A549 cells; also: nearly all actives have a fitted effect of over 35% in size
HCMV inh: qHTS Assay for inhibitors of the human cytomegalovirus (HCMV); HFF cells, HCMV-luciferase reporter, 72 h; stronger effect = lower value; activity change, negative = inhibition, % at 57.5 µM; 4.5% of 410,000 active; in the data active = activity change below about -60%; inconclusive = no clear call, values can overlap the other calls; inactive = above about -39%
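Two compound doses tested in HFFs infected with HCMV-luciferase, MOI 1 PFU/cell, 72 h at 37C. Lysate luminescence read with OneGlo; data normalized against buffer-only and 10uM Salinomycin inhibitor controls.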
MARV entry inh: qHTS for inhibitors of binding or entry into cells for Marburg Virus; Marburg virus pseudotyped entry inhibition, cell reporter; Potency, µM (top dose mostly 37.8 µM), most hits filed as inhibitors; 1.8% of 300,000 active; AID 540276, 2011; calls by dose curve; tested in HEK293 cells
A number is an active result; 0 = inactive; ? = inconclusive; - = no result given; ! = a repeat was not active.

SMILES | VACV Venus inh | HCV inhibitor | LASV entry inh | VACV mCherry inh | HCMV inh | MARV entry inh
O=C1CN(C(=O)COc2ccc(Cl)cc2)C(c2ccc(F)cc2)c2cc(Br)ccc2N1 (stereo not drawn) | ? | - | ? | ? | 0 | ?
CC(C)[C@@H]1Cc2c(C#N)c(N)n(C)c(=S)c2CO1 | - | - | - | - | - | 0
Cc1cc(Cl)ccc1OCCCC(N)=O | - | ? | 0 | - | 0 | 0
Nc1ncnc2nc[nH]c12 | 0 | 0 | - | 0 | ? | -
Cc1ccc(-c2nc(N=Nc3ccc(O)cc3)n[nH]2)cc1 | ? | 0 | ? | ? | -100 | 0
O=[N+]([O-])c1ccc(Cl)c(/C=N/N2CCN(Cc3ccc(Cl)cc3)CC2)c1 | - | 0 | 0 | - | 0 | 0
CNc1ncn(-c2c(C)cccc2C)c(=O)n1 | - | - | - | - | -99 | -
S=c1[nH]c2cnc(Cl)nc2[nH]1 | 0 | 0 | 0 | 0 | -68.3 | 0
COc1cc(OC)cc(-c2c(C#Cc3ccsc3)c3cc(-c4cccc5[nH]cc(C=O)c45)ccc3n2C)c1 | 0 | 10µM | - | 0 | 0 | -
Cn1c(C(=O)NCc2cccs2)cc2oc3ccccc3c21 | 0 | ? | 0.5µM | 10µM | -80 | 0.45µM
CCN1CCN(Cc2ccc(NC(=O)c3ccc(C)c(/C=C/c4cnc(Nc5cc(N6CCNCC6)nc(C)n5)cn4)c3)cc2C(F)(F)F)CC1 | 8.91µM | ? | - | ? | - | -
Cc1cc(OC(C)C(=O)N2CCC(c3nc4ccccc4o3)CC2)ccc1Cl (stereo not drawn) | 0 | - | 0 | 0 | 0 | 0
O=C(CCNC(=O)C1CCN(S(=O)(=O)c2ccccc2)CC1)NCc1ccc(Cl)cc1Cl | - | 0 | - | - | -74.6 | -
CC1CCN(CCCCOc2ccccc2Br)CC1 | 0 | ? | ? | 0 | ? | ?
CCOc1ccc(-n2c(=O)c3c(C)c(C)sc3n(CC(=O)N3CCC(C)CC3)c2=O)cc1 | 0 | - | 0 | 0 | 0 | 0
COc1ccccc1C(=O)Nc1ccccc1C(=O)OCc1cc(=O)n2c(C)csc2n1 | 0 | - | 0 | 0 | 0 | -
CC(C)N(Cc1nc(-c2ccccc2)no1)C(=O)c1ccc(Cl)cc1 | 0 | ? | - | 0 | -89 | -
COc1ccc(/C(C)=N/NC(=O)c2nnn(-c3nonc3N)c2CN(C)c2ccccc2)cc1 | - | 0 | - | - | ? | -
O=C(c1ccc(Cl)cc1)N1CCN(CCOc2ccccc2)CC1 | 0 | ? | 0 | 0 | 0 | 0
COc1cc2nc(C)sc2cc1SC | - | ? | 0 | - | 0 | 0
CCCCn1cnc2c(c(-c3ccccc3)c(-c3ccccc3)n2Cc2ccco2)c1=N | 0 | 0 | 0 | 0 | 0 | 0
COc1ccc(C)cc1NC(=O)CCCN1C(=O)CCC1=O | - | ? | 0 | - | 0 | 0
COCC1CCCN(Cc2ccc3c(c2)CN(C(=O)c2cc(-c4ccccc4)n[nH]2)CCO3)C1 (stereo not drawn) | 0 | - | - | 0 | - | -
Nc1[nH]c2cc([N+](=O)[O-])ccc2c1-c1ccccn1 | 0 | 13µM | 0 | ? | 0 | 0
CCN(Cc1ccccc1)C(=O)CCc1c(C)nc2c(c(C)nn2-c2ccc(C)c(C)c2)c1C | 0 | - | 0 | 0 | 0 | 0
SMILES | VACV Venus inh | HCV inhibitor | LASV entry inh | VACV mCherry inh | HCMV inh | MARV entry inh
COc1cc2c(cc1NC(=O)CC1SC(N3CCCC3)=NC1=O)oc1ccccc12 (stereo not drawn) | ? | 11µM | 0 | ? | 0 | ?
CC(C)CNC(=S)Nc1ccc(Oc2ccccc2)cc1 | 0 | ? | 0 | 0 | -62.7 | ?
Cc1ccc(Sc2nnc(Cc3ccccc3)c3ccccc23)cc1 | - | 0 | 0 | - | -88 | ?
Cc1cc(C)c(NC(=O)C2CCCN(C(=O)c3cnn(-c4ccccc4)c3-n3cccc3)C2)c(C)c1 (stereo not drawn) | 0 | - | 0 | 0 | 0 | 0
N#CC1=C2SC=C(c3ccc(Br)cc3)N2CCCC1=O | 0 | 11µM | 0 | 0 | 0 | ?
COc1ccc(C(C)n2c(C)c3c(C)nnc(C)c3c2C)cc1 (stereo not drawn) | ? | ? | 0 | ? | -81! | ?
Cc1cccc(N2C(=O)CS(=O)(=O)C23C(=O)N(Cc2c(F)cccc2Cl)c2ccccc23)c1 (stereo not drawn) | 0 | - | 0 | 0 | 0 | -
COc1cccc(C(c2nnnn2Cc2ccccc2)N2CCC(n3c(=O)[nH]c4ccccc43)CC2)c1OC (stereo not drawn) | 0 | - | - | 0 | -70 | -
Clc1ccc(-c2cn3nc4c(nc3n2)CCCC4)cc1 | 0 | 0 | 0.708µM | - | ? | ?
CCc1ccc(CN2CCN(Cc3ccc(SC)cc3)CC2)cc1 | 0 | 10µM | ? | 0 | ? | ?
COc1cc(CNCc2ccccn2)ccc1OCC(=O)NC1CCCCC1 | 0 | 0 | 0 | 0 | 0 | 0
CCN(c1cccc(C)c1)S(=O)(=O)c1ccc(N2CCCCS2(=O)=O)cc1 | 0 | - | 0 | 0 | 0 | -
Cc1oc(-c2cccc(Cl)c2)nc1CSCC(=O)NCc1ccccc1Cl | 0 | - | 0 | 0 | 0 | 0
CCCC(C)C(=O)Nc1ncc(S(=O)(=O)c2ccc([N+](=O)[O-])cc2)s1 (stereo not drawn) | ? | ? | ? | 2.51µM | 0 | 0
CS(=O)(=O)N(Cc1ccccc1)c1ccccc1C(=O)Nc1ccccc1C(=O)NCc1ccco1 | - | 0 | 0 | - | 0 | 4.1µM
COc1cccc2cc(C(=O)OCC(=O)NC3CCCC(C)C3C)c(=O)oc12 (stereo not drawn) | 0 | ? | 0 | 0 | -60.6 | ?
COc1ccc(N=C2NC(=O)/C(=C/c3ccc(O)c(OC)c3)S2)cc1 | 0 | 0 | 3.7µM | ? | -64 | ?
CCOc1ccccc1/C=N/Nc1ccnc(=O)[nH]1 | 0 | 11µM | ? | 0 | -99 | ?
Cn1c(C(=O)NCc2ccccc2)cc2oc3ccccc3c21 | 0 | ? | ? | 5µM | -89 | 2.6µM
CC(C)CC(NC(=O)CCCNC(=O)CCC(=O)OC1O[C@H]2OC3(C)CC[C@H]4[C@H](C)CCC(C1C)C24OO3)C(=O)O (stereo partly drawn) | 0 | ? | ? | 0 | -63 | ?
CC1CCN(CCCCOc2ccc(Br)cc2)CC1 | 0 | 11.2µM | 0 | 0 | ? | ?
COC(=O)C1=C(c2cc3ccccc3s2)C[C@@H]2CC[C@H]1N2C(=O)NC1CC1 | 0 | ? | - | 0 | -63.5 | -
CC1CCN(CCCCOc2cccc(Br)c2)CC1 | 0 | ? | ? | 0 | 0 | ?
O=C1C=C(N2CCOCC2)c2cccc3cccc1c23 | 0 | - | - | 0 | 0 | -
N#Cc1cccc(C(Br)S(=O)(=O)c2ccccc2)c1 (stereo not drawn) | ? | - | - | ? | -91 | -
SMILES | VACV Venus inh | HCV inhibitor | LASV entry inh | VACV mCherry inh | HCMV inh | MARV entry inh
CC(=O)c1ccc(N2CCN(C(=O)C3CCN(S(=O)(=O)c4cccc5nonc45)CC3)CC2)cc1 | 0 | - | ? | 0 | 0 | -
COc1cccc(NC(=O)CSc2ccc(-c3sc(C)nc3C)nn2)c1 | 0 | 31.6µM | ? | ? | 0 | ?
O=C(NC1CCCCC1)N1CC(=O)N2[C@H](CO)[C@H](c3ccc(Br)cc3)[C@@H]2C1 | - | - | - | - | 0 | -
Cc1ccc(S(=O)(=O)NCc2ccc(N3CCN(C(=O)OC(C)(C)C)CC3)cc2)cc1 | 0 | ? | 0 | 0 | -67.7 | 0
CCOCCCNC(=S)N1CCCN(c2nc3c(C)c(C)ccc3cc2C#N)CC1 | 0 | 10µM | 0 | 0 | 0 | ?
CCCc1c(C(=O)N/N=C(\C)c2ccccn2)nnn1-c1nonc1N | ? | - | - | 0.89µM | -98 | -

Screens from PubChem.
